Values joined by “and” are separate entries in the source; they are usually repeats but may differ in a detail not shown here. Equal entries are not always repeated. More than one record can exist for a structure, and the calls need not agree. Active and inactive are the calls of the source. Unless noted, calls follow the shape of the dose curve; as a rule, active = well fitted curve in the direction sought with a large enough effect in the repeat runs; inconclusive = weak or mixed curves; inactive = no such curve, though single readings can be large; an effect the other way counts as inactive or inconclusive.
What was measured:
[1] = qHTS assay to identify small molecule antagonists of the glucocorticoid receptor (GR) signaling pathway - cell viability counter screen (AID 720693); also: nearly all actives have a fitted effect of over 55% in size; also: potency is read from the fitted curve at half-maximal effect
[2] = qHTS assay for identifying genotoxic compounds that show differential cytotoxicity against isogenic chicken DT40 cell lines with known DNA damage response pathways - wild type cell line (AID 743012); also: nearly all actives have a fitted effect of over 60% in size; also: potency is read from the fitted curve at half-maximal effect
Method in brief: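 Viability by ATP luminescence (CellTiter-Glo, 30 min RT) after 40 h compound treatment at 37 C/5% CO2, using 300 parental DNA repair-proficient DT40 cells per well.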

[3] = qHTS assay for identifying genotoxic compounds that show differential cytotoxicity against isogenic chicken DT40 cell lines with known DNA damage response pathways - Rev3 mutant cell line (AID 743014); also: nearly all actives have a fitted effect of over 55% in size; also: potency is read from the fitted curve at half-maximal effect
[4] = qHTS assay for identifying genotoxic compounds that show differential cytotoxicity against isogenic chicken DT40 cell lines with known DNA damage response pathways - Rad54/Ku70 mutant cell line (AID 743015); also: nearly all actives have a fitted effect of over 60% in size; also: potency is read from the fitted curve at half-maximal effect
[5] = target: Androgen receptor (Homo sapiens) (UniProt P10275); experiment: qHTS assay to identify small molecule antagonists of the androgen receptor (AR) signaling pathway (AID 743035; active = well fitted inhibition curve with a large enough effect in the signal ratio in the repeat runs, not every such curve was filed as active; inconclusive = weak or mixed curves, or effect the other way; inactive = no such curve, though single readings can be large or run the other way; the % refers to the signal ratio; also: potency is read from the fitted curve at half-maximal effect)
Androgen receptor (Homo sapiens), sequence (P10275 whole entry, looked up): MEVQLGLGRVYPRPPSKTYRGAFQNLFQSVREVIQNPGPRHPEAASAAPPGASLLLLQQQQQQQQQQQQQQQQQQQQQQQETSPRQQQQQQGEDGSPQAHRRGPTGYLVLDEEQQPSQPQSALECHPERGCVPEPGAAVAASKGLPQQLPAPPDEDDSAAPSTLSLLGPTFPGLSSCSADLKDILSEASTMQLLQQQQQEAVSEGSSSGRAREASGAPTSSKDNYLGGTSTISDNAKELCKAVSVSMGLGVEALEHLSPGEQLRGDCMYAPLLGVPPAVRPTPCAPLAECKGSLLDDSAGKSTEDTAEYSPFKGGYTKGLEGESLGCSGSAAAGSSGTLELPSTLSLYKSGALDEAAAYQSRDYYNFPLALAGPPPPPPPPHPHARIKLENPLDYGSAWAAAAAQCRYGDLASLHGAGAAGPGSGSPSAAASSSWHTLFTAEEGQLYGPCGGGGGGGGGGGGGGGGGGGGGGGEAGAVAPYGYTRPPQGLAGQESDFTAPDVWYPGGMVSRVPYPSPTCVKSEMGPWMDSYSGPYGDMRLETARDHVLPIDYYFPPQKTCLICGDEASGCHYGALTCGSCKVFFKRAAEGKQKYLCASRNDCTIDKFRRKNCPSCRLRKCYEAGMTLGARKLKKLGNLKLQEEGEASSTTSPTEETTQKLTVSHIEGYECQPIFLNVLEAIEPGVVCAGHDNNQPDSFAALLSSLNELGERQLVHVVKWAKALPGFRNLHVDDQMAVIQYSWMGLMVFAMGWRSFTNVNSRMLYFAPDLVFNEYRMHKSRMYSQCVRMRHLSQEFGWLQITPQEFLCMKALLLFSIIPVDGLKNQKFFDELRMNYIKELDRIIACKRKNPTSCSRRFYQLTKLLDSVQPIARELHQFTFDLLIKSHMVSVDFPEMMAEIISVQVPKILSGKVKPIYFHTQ
Method in brief: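 Antagonist mode: AR-bla HEK293 cells co-treated with test compounds and agonist R1881 for 16 h at 37C, 5% CO2. Beta-lactamase activity read as FRET fluorescence after 2 h room-temperature substrate loading.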

[6] = target: Androgen receptor (Homo sapiens) (UniProt P10275); experiment: qHTS assay to identify small molecule agonists of the androgen receptor (AR) signaling pathway (AID 743036; active = well fitted activation curve with a large enough effect in the signal ratio in the repeat runs, with a control signal flat, not every such curve was filed as active; inconclusive = weak or mixed curves, or effect the other way; inactive = no such curve, though single readings can be large or run the other way; the % refers to the signal ratio)
Method in brief: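 HEK293 cells stably carrying a UAS-driven beta-lactamase reporter (GeneBLAzer AR-UAS-bla-GripTite) were plated at 2,000 cells/well, rested 4 h at 37C, then exposed to compounds in DMSO for 16 h. LiveBLAzer B/G FRET substrate was added for 2 h at room temperature; fluorescence read.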

[7] = target: Androgen receptor (Homo sapiens) (UniProt P10275); experiment: qHTS assay to identify small molecule agonists of the androgen receptor (AR) signaling pathway using the MDA cell line (AID 743040; also: nearly all actives have a fitted effect of over 20% in size)
Method in brief: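 Agonist activity is measured as luciferase luminescence in human MDA-kb2 cells whose MMTV reporter responds to both AR and GR. Compounds in DMSO incubate 16 h at 37C, 0% CO2, and ONE-Glo is read after 30 min.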

[8] = qHTS assay to identify small molecule antagonists of the thyroid receptor (TR) signaling pathway - cell viability counter screen (AID 743064); also: nearly all actives have a fitted effect of over 50% in size; also: potency is read from the fitted curve at half-maximal effect
Method in brief: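 GH3.TRE-Luc rat pituitary cells carrying a TRE-luciferase reporter were treated with compound plus 1 nM T3 (final) for 23.5 h at 37 °C. Viability was then read in the same wells by CellTiter-Fluor fluorescence after a further 30 min.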

[9] = qHTS assay to identify small molecule antagonists of the thyroid receptor (TR) signaling pathway (AID 743065); also: nearly all actives have a fitted effect of over 55% in size; also: potency is read from the fitted curve at half-maximal effect
Method in brief: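 GH3.TRE-Luc rat pituitary cells carrying two TR response elements driving luciferase were plated for 4 h, given compound plus 1 nM T3 (final), and incubated 23.5 h at 37 C. ONE-Glo luminescence measured reporter inhibition; CellTiter-Fluor fluorescence tracked cytotoxicity.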

[10] = target: Estrogen receptor (Homo sapiens) (UniProt P03372); experiment: qHTS assay to identify small molecule antagonists of the estrogen receptor alpha (ER-alpha) signaling pathway (AID 743069; active = well fitted curve in the direction sought with a large enough effect in the signal ratio in the repeat runs, not every such curve was filed as active; inconclusive = weak or mixed curves, or effect the other way; inactive = no such curve, though single readings can be large or run the other way; the % refers to the signal ratio; also: potency is read from the fitted curve at half-maximal effect)
Estrogen receptor (Homo sapiens), sequence (P03372 whole entry, looked up): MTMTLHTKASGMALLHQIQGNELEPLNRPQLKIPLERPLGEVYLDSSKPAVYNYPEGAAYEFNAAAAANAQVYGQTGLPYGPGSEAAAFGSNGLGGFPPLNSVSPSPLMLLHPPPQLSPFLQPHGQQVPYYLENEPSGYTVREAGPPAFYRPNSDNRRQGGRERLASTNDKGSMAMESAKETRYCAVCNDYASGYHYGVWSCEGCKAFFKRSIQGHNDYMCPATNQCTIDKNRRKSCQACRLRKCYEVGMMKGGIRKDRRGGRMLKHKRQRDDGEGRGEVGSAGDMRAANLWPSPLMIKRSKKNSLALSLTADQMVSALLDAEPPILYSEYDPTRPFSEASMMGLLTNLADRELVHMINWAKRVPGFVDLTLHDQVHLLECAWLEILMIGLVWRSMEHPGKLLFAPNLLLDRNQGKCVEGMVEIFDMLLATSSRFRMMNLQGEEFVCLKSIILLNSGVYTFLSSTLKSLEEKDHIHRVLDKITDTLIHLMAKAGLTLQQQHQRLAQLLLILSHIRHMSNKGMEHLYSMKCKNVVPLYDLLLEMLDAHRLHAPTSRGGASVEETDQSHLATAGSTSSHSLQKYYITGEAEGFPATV
Method in brief: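 Screening used a UAS-driven beta-lactamase reporter integrated into HEK293 cells expressing ER-alpha, stimulated with 17beta-estradiol alongside test compounds over 18 hr at 37C; signal came from LiveBLAzer B/G FRET fluorescence.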

[11] = qHTS assay to identify small molecule antagonists of the estrogen receptor alpha (ER-alpha) signaling pathway - cell viability counter screen (AID 743074; calls by dose curve; also: nearly all actives have a fitted effect of over 45% in size; also: potency is read from the fitted curve at half-maximal effect)
[12] = target: Estrogen receptor (Homo sapiens) (UniProt P03372); experiment: qHTS assay to identify small molecule agonists of the estrogen receptor alpha (ER-alpha) signaling pathway (AID 743075; calls by dose curve)
[13] = qHTS assay to identify small molecule antagonists of the estrogen receptor alpha (ER-alpha) signaling pathway using the BG1 cell line (AID 743080; calls by dose curve;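 also: BG1 cells stimulated with 17beta-estradiol alongside compound; nearly all actives have a fitted effect of over 25% in size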; also: potency is read from the fitted curve at half-maximal effect)
Method in brief: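 Quantitative HTS on the Tox21 10K library: BG1 cells with endogenous ER-alpha and ERE-luciferase reporter, 17beta-estradiol stimulation, 21.5 h compound exposure, luminescence endpoint with parallel fluorescence cytotoxicity counter-read.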

[14] = qHTS assay to identify small molecule antagonists of the estrogen receptor alpha (ER-alpha) signaling pathway using the BG1 cell line - cell viability counter screen (AID 743081);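 also: compound given together with 17beta-estradiol as the ER stimulus; nearly all actives have a fitted effect of over 45% in size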; also: potency is read from the fitted curve at half-maximal effect
Aromatase (Homo sapiens) = Aromatase (Homo sapiens) (UniProt P11511); experiment: qHTS assay to identify aromatase inhibitors (AID 743083); also: nearly all actives have a fitted effect of over 55% in size; also: potency is read from the fitted curve at half-maximal effect
Aromatase (Homo sapiens), sequence (P11511 whole entry, looked up): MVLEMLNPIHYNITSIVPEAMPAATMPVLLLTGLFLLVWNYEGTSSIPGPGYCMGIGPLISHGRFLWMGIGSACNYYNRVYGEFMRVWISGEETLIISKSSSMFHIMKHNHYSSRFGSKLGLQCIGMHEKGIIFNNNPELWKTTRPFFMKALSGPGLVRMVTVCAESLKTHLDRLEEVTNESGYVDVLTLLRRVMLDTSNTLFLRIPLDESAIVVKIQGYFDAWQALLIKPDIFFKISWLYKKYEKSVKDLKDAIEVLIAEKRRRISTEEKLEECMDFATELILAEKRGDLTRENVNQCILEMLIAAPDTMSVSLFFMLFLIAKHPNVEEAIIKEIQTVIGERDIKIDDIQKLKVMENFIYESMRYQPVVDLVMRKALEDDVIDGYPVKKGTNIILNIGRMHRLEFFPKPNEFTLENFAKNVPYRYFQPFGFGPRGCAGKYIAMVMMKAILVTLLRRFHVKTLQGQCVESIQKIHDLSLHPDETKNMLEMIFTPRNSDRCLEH

[15] = qHTS assay to identify small molecule antagonists of the androgen receptor (AR) signaling pathway - cell viability counter screen (AID 743033; also: nearly all actives have a fitted effect of over 45% in size)
[16] = system: thyroid hormone receptor (rat, GH3 cells); experiment: qHTS assay to identify small molecule agonists of the thyroid receptor (TR) signaling pathway (AID 743066; calls by dose curve)
[17] = target: Estrogen receptor (Homo sapiens) (UniProt P03372); experiment: qHTS assay to identify small molecule agonists of the estrogen receptor alpha (ER-alpha) signaling pathway using the BG1 cell line (AID 743079); conditions: BG1Luc4E2 cells, ERE-luciferase agonist, 22 h; activation: at 70.3 µM (top of the series); also: nearly all actives have a fitted effect of over 20% in size; also: potency is read from the fitted curve at half-maximal effect
[18] = qHTS assay to identify small molecule antagonists of the androgen receptor (AR) signaling pathway using the MDA cell line - cell viability counter screen (AID 743041; also: nearly all actives have a fitted effect of over 45% in size)
Method in brief: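 qHTS viability read-out; MDA-kb2 AR-luc; R1881-stimulated; 16 h exposure at 37C, 0% CO2; CellTiter-Fluor, 30 min; fluorescence intensity.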

[19] = target: Androgen receptor (Homo sapiens) (UniProt P10275); experiment: qHTS assay to identify small molecule antagonists of the androgen receptor (AR) signaling pathway using the MDA cell line (AID 743042; also: nearly all actives have a fitted effect of over 55% in size)
Method in brief: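 MDA-kb2 cells (human breast carcinoma, stably carrying an MMTV-luciferase reporter responsive to AR and GR) were plated at 3,000 cells/well and preincubated 5 hr at 37C, then given compound plus R1881 agonist for 16 h. ONE-Glo luminescence was read.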

Measured: Potency

Cc1cc(O)c2c(c1)O[C@@]1(C)CC[C@H]3C(C)(C)CCCC34CO[C@@H]2[C@H]41 (some centres not stated)
active: [1] 23.9 µM | [2] 13.3 µM | [3] 10.6 µM | [4] 13.3 µM | [5] 23.9 µM | [8] 18.8 µM | [9] 13.3 µM | [13] 26.6 µM | Aromatase (Homo sapiens) 26.6 µM
inactive: [6] | [7] | [10] | [11] | [12] | [14]

CO/N=C(\C(=O)N[C@@H]1C(=O)N2C(C(=O)OCOC(=O)C(C)(C)C)=C(/C=C\c3scnc3C)CS[C@H]12)c1csc(N)n1
not listed: [5] | [6] | [7] | [8] | [18] | [19]
inactive: all other assays above

CS(=O)(=O)Nc1cc2occ(NC=O)c(=O)c2cc1Oc1ccccc1
not listed: [5] | [6] | [10] | [12] | [13] | [15] | [17]
inactive: all other assays above

CN(C)CC/C=C1/c2ccccc2CSc2ccccc21
active: [2] 11.4 µM | [3] 12.7 µM | [4] 12.7 µM | [8] 4.52 µM | [9] 9.02 µM
not listed: [5] | [15]
inactive: all other assays above

C[C@H](CCCC(C)(C)O)[C@H]1CC[C@H]2[C@@H]3CC=C4C[C@@H](O)CC[C@]4(C)[C@H]3CC[C@]12C
active: [2] 1.68 µM | [3] 0.211 µM | [4] 10.6 µM
inactive: [1] | [7] | [18] | [19] | [8] | [11] | [14] | Aromatase (Homo sapiens)

O=P(O)(O)OC[C@H]1O[C@](O)(COP(=O)(O)O)[C@@H](O)[C@@H]1O
active: [17] 10.6 µM
not listed: [5] | [6] | [7] | [12] | [15] | [19]
inactive: all other assays above

CN1CC(O)c2cc(N=NC(N)=O)c(O)cc21 (configuration not stated)
inactive: [1] | [2] | [3] | [4] | [15] | [11] | [12] | [17] | [13] | [14] | Aromatase (Homo sapiens)

O=C(NOC[C@H](O)CO)c1ccc(F)c(F)c1Nc1ccc(I)cc1F
not listed: [5] | [6] | [11] | [15] | [19]
inactive: all other assays above

CC(=O)N[C@@H]([C@@H](O)[C@H](O)[C@H](O)CO)[C@@H](O)CC(=O)C(=O)O
inactive: [1] | [2] | [3] | [4] | [18] | [8] | [9] | [16] | [11] | [14] | Aromatase (Homo sapiens)

CO/N=C(\C(=O)N[C@@H]1C(=O)N2C(C(=O)O)=C(CSC(=O)c3ccco3)CS[C@H]12)c1csc(N)n1
not listed: [15]
inactive: all other assays above

O=C1/C(=C\c2cccs2)CCC/C1=C\c1cccs1
active: [2] 23.7 µM | [3] 26.6 µM | [4] 29.8 µM | [17] 26.6 µM
inactive: [1] | [7] | [18] | [19] | [8] | [16] | [11] | [14] | Aromatase (Homo sapiens)

CCN(CC)Cc1cc(Nc2ccnc3cc(Cl)ccc23)ccc1O
inactive: [1] | [7] | [19] | [11] | Aromatase (Homo sapiens)
active: [2] 7.17 µM | [3] 7.17 µM | [4] 8.04 µM

CCOC(=O)Oc1c(OC)cc(C(=O)O[C@@H]2C[C@@H]3CN4CCc5c([nH]c6cc(OC)ccc56)[C@H]4C[C@@H]3[C@H](C(=O)OC)[C@H]2OC)cc1OC
inactive: [1] | [15] | [8] | [16] | [11] | [14]
active: [2] 10.1 µM | [3] 11.4 µM | [4] 12.7 µM

CCC(C)[C@H]1O[C@]2(C=C[C@@H]1C)C[C@@H]1C[C@@H](C/C=C(\C)[C@@H](O[C@H]3C[C@H](OC)[C@@H](O[C@H]4C[C@H](OC)[C@H](NC(C)=O)[C@H](C)O4)[C@H](C)O3)[C@@H](C)/C=C/C=C3\CO[C@@H]4[C@H](O)C(C)=C[C@@H](C(=O)O1)[C@]34O)O2 (some centres not stated)
23.7 µM (active) and inactive: [14]
active: [1] 7.56 µM and 19 µM | [2] 841 nM and 1.68 µM | [3] 1.33 µM and 2.98 µM | [4] 1.68 µM and 3.35 µM | [8] 2.66 µM and 7.5 µM | [10] 1.69 µM [inconclusive] | [11] 8.49 µM and 26.8 µM
inactive: [15] | [12] | Aromatase (Homo sapiens)

Source: PubChem BioAssay (Tox21)
